# Results from PubChem BioAssay.
# Activity calls are given as the source filed them.
# Assays:
# [1] = compound effects on lung adenocarcinoma cell viability – A549, calcein-AM fluorescence, 48 h, basal, profiling panel (AID 1162); settings: higher = more signal
# [2] = compound effects on differentiated 3T3-L1 adipocyte viability – cell-based, 3T3-L1 adipocytes, calcein-AM fluorescence, 48 h, basal, profiling panel (AID 1163); settings: 3T3-L1 adipocytes viability, higher = more signal
# [3] = compound effects on hepatocellular carcinoma cell viability – HepG2, calcein-AM fluorescence, 48 h, basal, profiling panel (AID 1164); settings: higher = more signal
# [4] = compound effects on multiple myeloma cell viability – MM1S, calcein-AM fluorescence, 48 h, basal, profiling panel (AID 1165); settings: higher = more signal;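 further: viability of MM1S multiple myeloma cells under basal unstimulated conditions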
# [5] = calcein-AM signal in unstimulated myeloma cells – cell-based, calcein-AM fluorescence, 48 h, PK04 Diversity Set, profiling panel (AID 1166); settings: RPMI8226 myeloma viability, higher = more signal;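 further: cells grown under basal conditions without added stimulus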
# [6] = JC-1 mitochondrial signal, unstimulated HepG2 cells – cell-based, JC-1 fluorescence, 24 h, 100 nL compound, profiling panel (AID 1167); settings: HepG2 mitochondrial potential, higher = more signal
# [7] = JC-1 mitochondrial signal, unstimulated adipocytes – cell-based, JC-1 fluorescence, 3T3-L1 adipocytes, 24 h, 100 nL compound, profiling panel (AID 1168); settings: JC-1 mitochondrial fluorescence, higher = more signal, called active from +8 up or from −8 down
# [8] = JC-1 mitochondrial signal, unstimulated myeloma cells – cell-based, JC-1 fluorescence, RPMI8226, 24 h, 100 nL compound, profiling panel (AID 1169); settings: JC-1 mitochondrial potential fluorescence, higher = more signal
# [9] = JC-1 mitochondrial signal, unstimulated MM1S myeloma – cell-based, JC-1 fluorescence, 24 h, 100 nL compound, profiling panel (AID 1170); settings: MM1S mitochondrial potential, higher = more signal
# [10] = resazurin metabolic signal in A549 cells – cell-based, resazurin fluorescence, 24 h, PK04 Diversity Set, profiling panel (AID 1171); settings: A549 viability, higher = more signal, called active from +8 up or from −8 down
# Further: test concentration not given here.
Structure (SMILES),z-score [1],z-score [2],z-score [3],z-score [4],z-score [5],z-score [6],z-score [7],z-score [8],z-score [9],z-score [10]
O=C1C[C@@H](O)[C@@H](O)[C@@H]2[C@@H]3C(=O)N(C[C@@H]4CCCO4)C(=O)[C@@H]3CC[C@@H]12,0.708,-0.378,1.12,0.107,-1.06,1.29,-0.248 (inactive),-0.407,0.345,-0.582 (inactive)
CCN1C(=O)[C@H]2[C@H]3[C@H](O)[C@H](O)CC(=NOCC(C)C)[C@@H]3CC[C@H]2C1=O,-0.556,-0.0239,-0.308,-0.181,0.922,-0.501,-0.769 (inactive),0.788,0.0483,-0.0226 (inactive)
CCOC(=O)[C@H](CC(C)C)NC(=O)CCC1CC(OC(=O)NCc2cccc3ccccc23)CC2(CCCC(COC(=O)NCCOc3ccccc3)O2)O1 (stereo not given in full),2.15,0.519,0.335,-1.32,-0.273,1,0.661 (inactive),-0.763,-0.985,1.33 (inactive)
COC(=O)C1=C(C)N(Cc2ccccc2)[C@]23O[C@](C(=O)OC)(C(=O)N2[C@@H]1c1ccccc1)C(C(=O)OC)=C3C(=O)OC,-0.321,1.48,0.0331,-1.45,-3.2,0.483,0.725 (inactive),-0.256,-0.239,-0.645 (inactive)
CC(CCN1CCCc2nc(C)c(C)cc21)=NO[C@@H](C)c1cc(-c2c(C)cc(C)cc2C)no1,0.91,-0.0581,1.42,-0.603,-0.843,3.04,-0.127 (inactive),-0.0137,-1.08,-0.102 (inactive)
CCOC(=O)[C@H](CC(C)C)NC(=O)CCC1CC(OC(=O)NCc2ccc3c(c2)OCO3)CC2(CCCC(COC(=O)NCc3cccc(C(F)(F)F)c3)O2)O1 (stereo not given in full),0.112,0.214,-0.503,0.0777,-3.36,1.85,-0.176 (inactive),0.525,-0.412,-0.175 (inactive)
CCOC(=O)NN=C1C[C@@H](O)[C@@H](O)[C@@H]2[C@@H]3C(=O)N([C@@H](C)c4ccccc4)C(=O)[C@@H]3CC[C@@H]12,0.0669,-1.33,-0.624,0.372,-0.112,-0.369,-0.878 (inactive),-0.92,-0.834,0.4 (inactive)
C#CCCCON=C1C[C@@H](O)[C@@H](O)[C@@H]2[C@@H]3C(=O)N(c4ccc(F)cc4F)C(=O)[C@@H]3CC[C@H]12,1.14,-0.0377,-0.123,0.324,0.116,0.769,-0.229 (inactive),-0.0797,-1.25,0.705 (inactive)
Cc1ccc(S(=O)(=O)N[C@@H]2COC(=O)[C@@H](C)COC(=O)CC=C[C@H]2C)cc1,-0.168,0.996,0.617,0.0281,0.587,0.0622,-0.396 (inactive),0.62,0.743,0.0709 (inactive)
O=C(NN=C1C[C@@H](O)[C@@H](O)[C@@H]2[C@@H]3C(=O)N(C[C@@H]4CCCO4)C(=O)[C@@H]3CC[C@@H]12)OCc1ccccc1,0.468,0.211,-0.293,-0.745,0.215,0.795,0.131 (inactive),0.103,-0.989,-0.451 (inactive)
CC(=O)OC[C@H]1O[C@H](CCON=C2[C@H]3CCn4c(=O)n(-c5ccccc5)c(=O)n4[C@H]3[C@H](O)[C@@H]3O[C@H]23)C=C[C@@H]1OC(C)=O,0.0488,-1.08,0.254,-0.775,-0.645,-0.58,-0.91 (inactive),0.602,-0.876,-0.862 (inactive)
COc1ccc(O[C@H]2C=C[C@@H](c3ccccc3)O[C@@H]2COC(=O)CCC(C)=NOC(C)CN2CCCc3nc(C)c(C)cc32)cc1 (stereo not given in full),1.12,0.0929,0.919,-1.2,-0.63,1.54,-0.0369 (inactive),-0.455,-1.18,1.21 (inactive)
COC(=O)CC=C[C@@H](C)[C@@H]1C=C[C@H](O)[C@@H](CO)O1,-0.864,-1.02,-0.008,0.667,-0.932,0.295,-0.875 (inactive),-0.229,-0.433,-0.554 (inactive)
CC(CCN1CCCCc2nc(C)c(C)cc21)=NOC[C@@H](C)[C@H](OCc1ccccc1)C(C)C,0.139,0.588,1.39,-1.5,0.327,-0.728,0.155 (inactive),0.0506,-1.06,-0.472 (inactive)
